Results as given in PubChem BioAssay (NCI).
Where “and” joins values, the source holds several entries; their conditions need not be identical. Equal entries are not always repeated. Compounds without any hit were thinned out: in the full panel of roughly 83,000, 20% have a hit.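 In brief: 96-well plates, 48 h treatment, single concentration, percent growth endpoint.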 A structure can be active in one record and inactive in another. Calls of active or inactive are those of the source. Rule for the calls: active = growth percent below 10; inactive = the rest.

What was measured:
Assay in all cases: NCI-60 one-dose screen, 48 h (100 = growth as untreated, 0 = no growth, -100 = all killed)
Details in all cases: 10 µM unless noted
NCI-H23 lung = test system: NCI-H23 lung
NCI-H226 lung = test system: NCI-H226 lung
NCI-H322M lung = test system: NCI-H322M lung
HOP-62 NSCLC = test system: HOP-62 NSCLC
NCI-H460 lung = test system: NCI-H460 lung
HOP-92 NSCLC = test system: HOP-92 NSCLC
NCI-H522 lung = test system: NCI-H522 lung
786-0 renal = test system: 786-0 renal
COLO 205 colon = test system: COLO 205 colon
DU-145 prostate = test system: DU-145 prostate
K-562 leukemia = test system: K-562 leukemia
MALME-3M melanoma = test system: MALME-3M melanoma
MDA-MB-231 breast = test system: MDA-MB-231 breast
RXF 393 renal = test system: RXF 393 renal
SF-268 CNS = test system: SF-268 CNS
SF-295 CNS = test system: SF-295 CNS
SF-539 CNS = test system: SF-539 CNS
UACC-257 melanoma = test system: UACC-257 melanoma
M14 melanoma = test system: M14 melanoma
A549/ATCC NSCLC = test system: A549/ATCC NSCLC

| SMILES | growth (NCI-H23 lung) | growth (NCI-H226 lung) | growth (NCI-H322M lung) | growth (HOP-62 NSCLC) | growth (NCI-H460 lung) | growth (HOP-92 NSCLC) | growth (NCI-H522 lung) | growth (786-0 renal) | growth (COLO 205 colon) | growth (DU-145 prostate) | growth (K-562 leukemia) | growth (MALME-3M melanoma) | growth (MDA-MB-231 breast) | growth (RXF 393 renal) | growth (SF-268 CNS) | growth (SF-295 CNS) | growth (SF-539 CNS) | growth (UACC-257 melanoma) | growth (M14 melanoma) | growth (A549/ATCC NSCLC) |
| --- | --- | --- | --- | --- | --- | --- | --- | --- | --- | --- | --- | --- | --- | --- | --- | --- | --- | --- | --- | --- |
| COc1ccc(Cn2c(NCCN=C(N)N)nc(=O)n(Cc3ccc(F)cc3)c2=O)cc1 | 102% (inactive) and 89.5% (inactive) | 97.3% (inactive) and 95.3% (inactive) | 83% (inactive) and 90.7% (inactive) | 71.6% (inactive) and 85.7% (inactive) | 106% (inactive) and 104% (inactive) | 82.8% (inactive) | 90.2% (inactive) and 97.2% (inactive) | 98.5% (inactive) and 103% (inactive) | 105% (inactive) and 97.8% (inactive) | 104% (inactive) and 115% (inactive) | 89.6% (inactive) and 94% (inactive) | 91.7% (inactive) and 91.1% (inactive) | 107% (inactive) and 103% (inactive) | 95.5% (inactive) and 109% (inactive) | 61.8% (inactive) and 52.5% (inactive) | 102% (inactive) | 102% (inactive) and 89.7% (inactive) | 89.4% (inactive) and 101% (inactive) | 97.9% (inactive) and 100% (inactive) |  |
| CC1=NN(c2ccccc2)C(=O)C1C(=O)c1ccccc1 (stereo not drawn) | 98.2% (inactive) | 92.6% (inactive) | 110% (inactive) | 111% (inactive) | 108% (inactive) | 78.4% (inactive) | 98.5% (inactive) | 101% (inactive) | 106% (inactive) | 103% (inactive) |  | 97.6% (inactive) | 97.1% (inactive) | 140% (inactive) | 95.4% (inactive) | 97.7% (inactive) | 116% (inactive) | 94.3% (inactive) |  |  |
| Cc1cc(O)c2c(c1)C(=O)c1cc(O)cc(O)c1C2=O | 71% (inactive) and 91.7% (inactive) | 84.8% (inactive) and 90.8% (inactive) | 94.6% (inactive) and 107% (inactive) | 97.9% (inactive) and 78.1% (inactive) |  | -3.28% (active) and 20.5% (inactive) | 61% (inactive) and 78.8% (inactive) | 74.6% (inactive) and 83.3% (inactive) | 102% (inactive) and 96.7% (inactive) | 87.2% (inactive) and 104% (inactive) | 75.9% (inactive) and 87.9% (inactive) | 54.4% (inactive) and 94.1% (inactive) | 78.7% (inactive) and 87.3% (inactive) | 90.7% (inactive) and 107% (inactive) | 89.8% (inactive) and 97.6% (inactive) | 82.8% (inactive) and 94.9% (inactive) | 93.1% (inactive) and 86% (inactive) | 84.8% (inactive) and 92.2% (inactive) | 110% (inactive) and 93.6% (inactive) | 77.5% (inactive) and 81.1% (inactive) |
| Nc1ccccc1SC1CC(=O)N(c2cccc3ccccc23)C1=O (stereo not drawn) | 101% (inactive) | 83.6% (inactive) | 97% (inactive) | 90.5% (inactive) | 99.3% (inactive) |  |  | 101% (inactive) | 105% (inactive) | 111% (inactive) | 90.2% (inactive) | 101% (inactive) | 91.9% (inactive) | 93% (inactive) | 98.1% (inactive) | 94.7% (inactive) | 95.6% (inactive) |  | 105% (inactive) |  |
| Oc1c(CN2CCCCC2)ccc2cccnc12 | 79% (inactive) and 80.2% (inactive) | 63.8% (inactive) and 33.7% (inactive) | 36.5% (inactive) and 32.4% (inactive) | 52.1% (inactive) and 41.1% (inactive) | 21.1% (inactive) and 10.5% (inactive) |  | -3.86% (active) and 16.2% (inactive) | 11% (inactive) and 42.4% (inactive) | 66.7% (inactive) and 80.4% (inactive) | 67.9% (inactive) and 53.7% (inactive) | 28.8% (inactive) and 30.6% (inactive) | 88.1% (inactive) and 82.5% (inactive) | 53.2% (inactive) and 46.9% (inactive) | 85.1% (inactive) and 3.68% (active) | 69.3% (inactive) and 47.6% (inactive) | 37.1% (inactive) | 74.7% (inactive) and 57% (inactive) | 77.1% (inactive) and 71.6% (inactive) | 20.7% (inactive) and 32.6% (inactive) | 43.6% (inactive) and 36% (inactive) |
| COC(=O)/C=C/c1cc(O)c2c(c1)C(C(=O)OC)C(c1ccc(O)c(O)c1)O2 (stereo not drawn) | 30.8% (inactive) and 27.3% (inactive) | 57.1% (inactive) and 39.7% (inactive) | 72.7% (inactive) and 55.8% (inactive) | 45.8% (inactive) and 37.5% (inactive) |  | 16.5% (inactive) and -0.331% (active) | 1.09% (active) and 0.933% (active) | 17% (inactive) and 15% (inactive) | 58.5% (inactive) and 41% (inactive) | 11.7% (inactive) and 7.05% (active) | 9.16% (active) and 9.69% (active) | 72.1% (inactive) and 69% (inactive) | 13.5% (inactive) and 18% (inactive) | 55.9% (inactive) and 30% (inactive) | 34.1% (inactive) and 28.5% (inactive) | 19.2% (inactive) and 22.4% (inactive) | 5.8% (active) and 3.46% (active) | 62.4% (inactive) and 60.6% (inactive) | 2.19% (active) and 6.67% (active) | 31.5% (inactive) and 20.3% (inactive) |
| COc1c(/C(C)=N/N=c2sc(C(C)=O)nn2-c2ccc(Cl)cc2)c(Oc2ccccc2)c(OC)c2occc12 | 89.6% (inactive) and 98% (inactive) | 98.9% (inactive) and 97.4% (inactive) | 89.8% (inactive) and 100% (inactive) | 88.6% (inactive) and 98.3% (inactive) |  | 90.9% (inactive) and 93.5% (inactive) | 91.5% (inactive) and 79.8% (inactive) | 102% (inactive) | 114% (inactive) and 111% (inactive) | 110% (inactive) and 109% (inactive) | 93.9% (inactive) and 101% (inactive) | 102% (inactive) and 101% (inactive) | 107% (inactive) and 101% (inactive) | 113% (inactive) | 101% (inactive) and 87% (inactive) | 95.8% (inactive) and 105% (inactive) | 103% (inactive) and 93.7% (inactive) | 106% (inactive) and 113% (inactive) | 113% (inactive) and 96.2% (inactive) | 108% (inactive) and 102% (inactive) |
| NC(=O)c1ccccc1OCC(O)CO (stereo not drawn) | 110% (inactive) | 95.8% (inactive) | 110% (inactive) | 101% (inactive) | 103% (inactive) | 117% (inactive) | 98.4% (inactive) | 103% (inactive) | 114% (inactive) | 114% (inactive) | 107% (inactive) | 115% (inactive) | 103% (inactive) | 98.9% (inactive) | 105% (inactive) | 83.1% (inactive) | 90.2% (inactive) | 97.9% (inactive) | 112% (inactive) |  |
| CC1CCCc2sc3nc(NNC(=O)c4cnccn4)n(-c4ccccc4)c(=O)c3c21 (stereo not drawn) | 23.9% (inactive) and 20.2% (inactive) | -2.24% (active) and -5.33% (active) | 15.9% (inactive) and 6.48% (active) | 4.44% (active) and 1.42% (active) | 3.62% (active) and -47.3% (active) | 44% (inactive) and 42.3% (inactive) | -10.4% (active) and 6.49% (active) | 16.1% (inactive) and 6.45% (active) | 4.98% (active) and -2.77% (active) | 12.2% (inactive) and 12.9% (inactive) | 14.2% (inactive) and 13.4% (inactive) | 15.9% (inactive) and 11.2% (inactive) | 28.9% (inactive) and 25.5% (inactive) | 11.2% (inactive) and -15.9% (active) | 14.5% (inactive) and 5.5% (active) | 22.7% (inactive) and 11.3% (inactive) | 6.89% (active) and 6.17% (active) | -7.57% (active) and -18.3% (active) |  |  |
| Cc1c(Cl)cccc1NCN1C(=O)c2ccccc2C1=O | 102% (inactive) | 98.7% (inactive) | 99.8% (inactive) | 101% (inactive) | 108% (inactive) |  | 81.1% (inactive) | 103% (inactive) |  | 115% (inactive) | 109% (inactive) | 104% (inactive) | 121% (inactive) | 107% (inactive) | 107% (inactive) | 102% (inactive) | 102% (inactive) | 100% (inactive) | 110% (inactive) | 99.1% (inactive) |
